PLAP act = human PLAP activation; hit rate 1.2% among 96,000; activation fold at 20 µM; purified PLAP enzyme, luminescent substrate read-out; stronger effect = higher value; in the data active = activation fold above about 2
Target sequence (P05187 whole entry, looked up): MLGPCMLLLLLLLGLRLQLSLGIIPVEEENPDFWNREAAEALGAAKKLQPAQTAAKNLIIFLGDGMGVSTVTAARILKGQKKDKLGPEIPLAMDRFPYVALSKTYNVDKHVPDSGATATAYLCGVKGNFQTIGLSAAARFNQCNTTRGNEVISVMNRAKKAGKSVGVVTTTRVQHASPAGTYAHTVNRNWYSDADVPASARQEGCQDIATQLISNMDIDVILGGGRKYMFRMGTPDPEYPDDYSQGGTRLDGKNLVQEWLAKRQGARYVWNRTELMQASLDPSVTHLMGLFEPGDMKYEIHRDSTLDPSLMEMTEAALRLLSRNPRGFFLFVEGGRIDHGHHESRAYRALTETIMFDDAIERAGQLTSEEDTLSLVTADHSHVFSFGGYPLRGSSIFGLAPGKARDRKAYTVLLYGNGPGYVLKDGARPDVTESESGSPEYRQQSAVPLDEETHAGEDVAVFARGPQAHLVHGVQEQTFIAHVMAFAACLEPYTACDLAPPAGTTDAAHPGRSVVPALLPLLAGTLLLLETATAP
Ecoli WT expand = blocks growth of wild type E. coli BW25113; OD600 absorbance; growth inhibition, % at 100 µM; hit rate 0.15% among 98,000; AID 710;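 active = growth inhibition above about 50% at one test dose, limit read from the data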;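 also: growth measured after 20 h incubation at 37 °C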
HePTP inh = human HePTP phosphatase inhibition | P35236 | recombinant HePTP phosphatase activity, OD absorbance | inhibition, % at 20 µM | hit rate 0.64% among 110,000; in the data active = inhibition above about 50%;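 also: plate controls were vehicle for no effect and reference inhibitor for full effect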
TNAP act mid DEA = activates human TNAP at intermediate phosphate acceptor concentration; activation factor at 20 µM; purified TNAP, CDP-star luminescence, 100 mM DEA, 30 min; stronger effect = higher value; scale: 0 levamisole-inhibited, 1 vehicle-only enzyme; P05186; AID 813; 64,000 tested, under 10 active;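 active = activation factor of at least 2 at 20 µM, relative to controls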
The depositor's hits bear a star; . = no result shown. This is a sample that favours compounds with a hit; in the whole collection about 1.3% have one here.

SMILES	PLAP act	Ecoli WT expand	HePTP inh	TNAP act mid DEA
CCOC(=O)N1CCN(C(=S)NC)CC1	0.8	-9	.	.
CCN(CC)CCCCOc1ccccc1OC	1.2	-3	8	0.9
CCc1cc2c(NCCO)ncnc2s1	1	15	6	0.9
CCCCSc1nc(C)cc(C)c1S(=O)(=O)c1ccccc1C	0.8	2	.	.
COc1cccc(CNC(=O)C2CCN(Cc3cnn(-c4ccccc4)c3-n3cccc3)CC2)c1	2.2*	6	-4	1.1
CCOC(=O)CSCC(NC(=O)OC(C)(C)C)C(=O)OCC (configuration not stated)	1	4	.	.
COc1cc(NS(=O)(=O)c2ccc(N/C=C(\C#N)c3nc4cc(Cl)ccc4o3)cc2)nc(OC)n1	2.1*	-16	.	.
O=C(NCc1ccc2c(c1)OCO2)NC12CC3CC(CC(C3)C1)C2	.	.	0	.
COc1ccc(NC(C)=O)cc1NC(=O)CSc1nc2ncccc2[nH]1	2.4*	1	-2	0.8
COc1ccc(N2CC(O)=C(c3nc(C)cs3)C2=N)cc1	2*	-2	8	0.9
Cc1ccc2nc(SCC(=O)NC(=O)NCc3ccco3)[nH]c2c1	2*	4	-6	1
CN(C)c1ccc(-c2c3cc(O)c(=O)cc-3oc3cc(O)c(O)cc23)cc1	.	.	103*	.
CC(C)n1c(SCc2cc(=O)[nH]c3ccccc23)nc2c1c(=O)n(C)c(=O)n2C	0.9	.	1	0.9
CN(C(=O)CSc1nc2ccccc2n1CCc1ccccc1)C1CCS(=O)(=O)C1 (configuration not stated)	2.3*	-7	4	0.9
COc1cccc(-n2nc3c(=S)[nH]nc(C)c3c2C)c1	1.1	-5	.	.
CC(C(=O)NN)C1=NC(C)(C)Cc2ccccc21 (configuration not stated)	.	.	54*	.
Cc1ccc(S(=O)(=O)/N=C2\C=C(n3cnc4ccccc43)C(=O)c3ccccc32)cc1	.	.	85*	.
CC(C)(C)C(=O)CC(O)(c1ccccc1)C(F)(F)C(F)F (configuration not stated)	.	.	-14	.
CCCCCCCCCOC(=O)C(CC(=O)O)N1CCOCC1 (configuration not stated)	2*	-4	.	.
Cc1cc(NC(c2ccc(Cl)cc2)c2ccc3cccnc3c2O)no1 (configuration not stated)	2*	29	.	.
O=C(O)c1ccc(/C=C2\SC(=O)N(c3ccc(F)cc3)C2=O)cc1	.	.	100*	.
O=[N+]([O-])c1cncc([N+](=O)[O-])c1Nc1ccc(Cl)cn1	.	.	87*	.
CC1(C)OC(=O)C(=Cc2ccc(-c3ccc(Cl)cc3Cl)o2)C(=O)O1	.	.	6	.
O=C(Nc1cc(C(=O)Nc2ccc(Cl)cc2)cc(C(=O)Nc2ccc(Cl)cc2)c1)c1ccc([N+](=O)[O-])cc1	.	.	3	.
COc1cc(/C=N/N2C(=O)CSC2=S)ccc1OCCOc1ccc(C)c(C)c1	.	.	12	.
SMILES	PLAP act	Ecoli WT expand	HePTP inh	TNAP act mid DEA
Cc1ccc(C(=O)NNC(=S)NC(=O)COc2ccccc2)cc1	1.5	51*	.	.
N#CC1=C(N)Oc2n[nH]c(-c3ccccc3)c2C1c1ccncc1 (configuration not stated)	1.6	13	5	0.8
COc1ccc(/C=C/C(=O)Nc2ccc3nn(-c4ccc(F)cc4)nc3c2)cc1	.	.	57*	.
CCC1(C)Cc2c(sc3nc(NN)n(C)c(=O)c23)CO1 (configuration not stated)	2*	20	.	.
C=C(C)COc1ccc(-c2nc(N)ncc2Oc2ccccc2OC)c(O)c1	1	-16	1	1
CCOc1ccc(-c2cc(C(=O)Nc3nnc(C)s3)c3ccccc3n2)cc1	.	.	-6	.
O=c1oc2ccccc2c(O)c1C=NCc1ccccn1	2.1*	-7	0	0.8
Cc1ccccc1C(=O)NNC(=O)Cc1cccc2ccccc12	2*	2	.	.
Cc1ccc(-c2nc3cc(NC(=O)C(C)C)ccc3o2)cc1	2.5*	0	6	0.9
Cc1ccc(NC(=S)NNC(=O)CCn2cc(C)cn2)cc1	2.4*	-3	.	.
CCC1CCCCN1Cc1nc2c(c(=O)n(C)c(=O)n2C)n1CC(C)C (configuration not stated)	1.3	.	-6	1
CCn1cc(C(=O)NCc2ccccn2)c(=O)c2cc(F)c(N3CCN(C)CC3)cc21	1.4	100*	8	0.9
CCN(CCCNc1ncnc2nc[nH]c12)c1cccc(C)c1	2.1*	4	-2	1.2
CCCCc1nc(SCC(=O)Nc2cc(C)on2)n[nH]1	2.3*	-2	4	0.6
FC(F)(F)COc1nc(N2CCOCC2)nc(N2CCN(Cc3ccccc3)CC2)n1	.	.	5	.
COc1ccc(N2C(=O)/C(=C\c3cccc(C(F)(F)F)c3)SC2=S)cc1	.	.	6	.
O=C1c2ccccc2NC(c2ccc(Cl)cc2Cl)N1O (configuration not stated)	1	58*	9	0.9
CCCCN(CCCNc1ncnc2nc[nH]c12)c1ccccc1	1.6	3	1	1.3
CC1=CC(C)(C)N2C(=O)C3(SCC(=O)N3c3ccc(O)cc3)c3cc(C)cc1c32 (configuration not stated)	1.3	4	-5	0.9
Cc1ccc(C(=O)Nc2nc3ccccc3n2C)cc1	.	.	-14	.
COc1cc(/C=N\N2CCN(Cc3ccc(C)cc3)CC2)cc(Br)c1O	.	.	77*	.
CCc1cccc(Nc2cc(C)nc3ncnn23)c1	.	.	-3	0.9
CN(C)c1ncnc2c1NC1=C(S2)C(=NCCCC(=O)O)CC(C)(C)C1	2*	2	.	.
Cc1cc(C)c2c(c1)=C(c1sc(N)nc1O)C(=O)N=2	.	.	69*	.
O=C(N/N=C\c1ccccc1O)c1cc(-c2ccccc2)nc2ccccc12	.	.	-9	.
SMILES	PLAP act	Ecoli WT expand	HePTP inh	TNAP act mid DEA
Cc1cnn(CCC(=O)NNC(=S)Nc2ccccc2)c1	1.9	5	.	.
O=C1N=c2ccc(Br)cc2=C1c1sc(NS(=O)(=O)Cc2ccccc2)nc1O	.	.	29	.
CCOc1ccc(-c2[nH]ncc2Oc2ccccc2OC)c(O)c1	.	6	8	1.1
O=C(CSc1nnc(CCc2nc3ccccc3[nH]2)n1-c1ccccc1)NCc1ccco1	2*	2	10	1
COc1ccc(O)c(-c2cc(-c3ccc(F)cc3)n[nH]2)c1	.	.	2	.
CCN(CC)CCCNC(=O)C1c2cc(OC)c(OC)cc2C(=O)N(C)C1c1cccs1 (configuration not stated)	1.3	3	.	.
COC(=O)c1c(C)oc2ccc(OC(=O)c3ccc(Br)cc3)cc12	.	.	104*	.
COc1cc(/C=N/N2C(=O)CSC2=S)ccc1O	2.2*	8	9	.
Cc1c(Cl)cccc1NCN1C(=O)c2ccccc2C1=O	.	.	-2	.
Clc1ccc(OCc2nc(-c3ccccn3)n[nH]2)cc1	2.3*	13	2	0.9
O=C(Nc1ccccc1C(=O)Nc1ccc(Cl)cc1)c1ccco1	.	.	103*	.
COc1ccc(C(=O)NN2CCOCC2)cc1OC	.	.	3	.
O=C1CSC(=S)N1Cc1cccnc1	1.9	65*	7	1
COc1ccc(Cl)cc1N/C(N)=N/c1nc(CSc2ccc(C)cc2)cc(=O)[nH]1	2.6*	-1	.	.
C=CCNc1ncnc2c1[nH]c1ccccc12	1.1	77*	-4	1

Screening results (PubChem)
